High-throughput results (PubChem)
HCMV inh – qHTS Assay for inhibitors of the human cytomegalovirus (HCMV) | HFF cells, HCMV-luciferase reporter, 72 h; active compounds read low | activity change, negative = inhibition, % at 57.5 µM | actives 4.5% (n = 410,000); in the data active means activity change below about -60%; inconclusive means no clear call, values can overlap the other calls; inactive means above about -39%
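Compounds were evaluated in HFFs infected with an HCMV luciferase reporter virus (MOI 1 PFU/cell). Luciferase in lysates collected 72 h post infection served as the replication measure.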
Tb PYK inh – qHTS of Trypanosoma Brucei Inhibitors; pyruvate kinase (Trypanosoma brucei), Q57TT1; AID 624173, 2012; Potency, µM (highest dose often 76.8 µM), for the others: at the top dose activity, negative = inhibition, hits mostly inhibitors; actives 0.12% (n = 410,000); TbPYK enzyme, Kinase-Glo Plus ATP luminescence, 45 min; further: potency means the concentration at half of the fitted maximal effect; nearly all actives have a fitted effect of over 50% in size
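Readout: single end-point luminescence (Kinase-Glo Plus, 10 min). Reaction conditions were TbPYK/substrate plus 130 uM ADP, 45 min at RT, pH 7.2 TEA buffer. No-enzyme wells served as controls, and data were normalized before concentration-response fitting.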
Sm TGR inh – qHTS Assay for the Inhibitors of Schistosoma Mansoni Peroxiredoxins. actives 3% (n = 360,000). Schistosoma mansoni thioredoxin glutathione reductase (TGR), Q962Y6. purified TGR, DTNB reduction, TNB absorbance 405 nm. Potency, µM (titrated, usually from 114 µM), for the others: at the highest dose activity change, negative = inhibition, most hits filed as inhibitors; further: potency means the concentration at half of the fitted maximal effect; nearly all actives have a fitted effect of over 60% in size
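First, TGR (20 nM dispensed) and NADPH were mixed with compound. Second, a 15 min room-temperature incubation followed. Third, further NADPH and then DTNB were added to start the reaction. Finally, TNB absorbance was monitored kinetically.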
FBPA Giardia inh – qHTS Assay for Inhibitors of Fructose-1,6-bisphosphate Aldolase from Giardia Lamblia | Potency, µM (highest dose often 59.6 µM), for the others: at the top dose activity, negative = inhibition, most hits filed as inhibitors | purified Giardia FBPA | AID 2451, 2010 | A8B2U2 | actives 0.71% (n = 290,000); further: potency means the concentration at half of the fitted maximal effect; nearly all actives have a fitted effect of over 55% in size
Target sequence (A8B2U2 whole entry, looked up): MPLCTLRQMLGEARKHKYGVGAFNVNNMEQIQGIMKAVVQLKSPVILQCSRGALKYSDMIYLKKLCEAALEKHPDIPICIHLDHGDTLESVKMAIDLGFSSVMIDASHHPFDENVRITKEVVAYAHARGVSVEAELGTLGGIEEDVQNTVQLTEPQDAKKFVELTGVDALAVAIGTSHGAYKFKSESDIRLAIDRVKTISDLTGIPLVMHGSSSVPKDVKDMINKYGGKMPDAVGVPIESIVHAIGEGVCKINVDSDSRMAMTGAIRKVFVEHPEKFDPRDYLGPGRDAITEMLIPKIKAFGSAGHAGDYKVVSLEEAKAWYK
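Giardia FBPA (40 nM reagent) was preincubated 10 min at RT with compound (up to 57.5 uM final), then substrate plus GAPDH/TPI/NAD/arsenate coupling system with diaphorase/resazurin was added; resorufin fluorescence (525/598 nm) was read after 20 min.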
RE007 growth inh – qHTS Assay for Inhibitors of the HIV-1 protein Vpr | S. pombe RE007 Vpr strain, BacTiter-Glo ATP luminescence, 24 h | Potency, µM (series often up to 92.2 µM), for the others: at the top dose activity change, negative = less growth, usual class: inhibitors | actives 0.21% (n = 360,000) | AID 651644, 2012; active means well fitted falling curve with a large enough effect; inconclusive means small, poorly fitted or top-dose-only effect; inactive means no such curve, though single readings can be large or run the other way; further: potency means the concentration at half of the fitted maximal effect; nearly all actives have a fitted effect of over 50% in size
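Fission yeast RE007 carrying one integrated HIV-1 vpr copy, seeded at OD 0.01 in PMG+AL medium with 23 nL pinned compound. Grown 24 h at 30 degrees; viability read by BacTiter-Glo luminescence after 5 min.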
FMDV antiviral – High Throughput Screening for Foot and Mouth Disease Virus Antivirals; AID 1159524, 2015; Potency, µM (series often up to 57.9 µM), inactives show top-dose activity change, negative = inhibition, usual class: inhibitors; actives 1.2% (n = 410,000); FMDV antiviral cell-based qHTS; calls by dose curve; tested in HEK293T cells; further: read-out not given here; potency means the concentration at half of the fitted maximal effect; nearly all actives have a fitted effect of over 45% in size
* hit, by the source's call; ? = inconclusive; . = no result given; [ ] = remark or other dose. An excerpt weighted towards active compounds, which were near 7.7% of everything screened. Unless noted, the call rests on the fitted dose curve; in most records, active means well fitted curve in the direction sought with a large enough effect; inconclusive means small, poorly fitted or top-dose-only effect, or another doubt; inactive means no such curve, though single readings can be large; an effect the other way counts as inactive or inconclusive. On the % scale 0 is the no-effect control and ±100 the full control effect.

SMILES	HCMV inh	Tb PYK inh	Sm TGR inh	FBPA Giardia inh	RE007 growth inh	FMDV antiviral
O=C(O)/C=C/c1cn(-c2ccccc2)nc1-c1ccccc1	94	-9%	?	7%	-5%	17%
CCOc1ccc(-n2ccn3c(CC(C)CC(=O)O)nnc3c2=O)cc1 (configuration not stated)	11	2%	2%	.	.	-12%
Cn1c(=O)c2c(nc(SCC(=O)O)n2Cc2cc3c(cc2Cl)OCO3)n(C)c1=O	4	25µM*	-11%	-16%	2%	21%
Cc1c(NS(=O)(=O)c2cccs2)cccc1-c1nc2cccnc2s1	-32	0%	5%	16%	-18%	-20%
CCCc1cc(SCC(=O)Nc2c(C)n(C)n(-c3ccccc3)c2=O)n2c(nc3ccccc32)c1C#N	97	0%	1.8µM*	?	5%	24%
O=C(N/C(=C\c1ccco1)C(=O)N1CCCC1CO)c1ccccc1 (configuration not stated)	-18	8%	35µM*	2%	-5%	5%
O=C(Nc1nccs1)c1ccccc1Br	16	4%	1%	-27%	-11%	41%
CCC(C)NC(=O)CCc1nnc2ccc(N3CCC(C)CC3)nn12 (configuration not stated)	-61*	1%	-2%	1%	7%	-32%
O=C(CSc1nnc(-c2ccc3c(c2)OCO3)o1)Nc1ncc(Cl)cc1Cl	-61*	-7%	2%	0%	1%	5%
COC(=O)c1ccc(C2C(C(=O)c3cc4ccccc4o3)=C(O)C(=O)N2CCCN(C)C)cc1 (configuration not stated)	7	-7%	11µM*	18%	4%	-14%
Cc1noc(C)c1-c1ccc2ncnc(NCc3cccc(F)c3)c2c1	.	.	.	-11%	.	.
COc1cccc(N2C(=O)CC(N3CCN(C(=O)c4ccco4)CC3)C2=O)c1 (configuration not stated)	10	-6%	?	2%	-17%	-23%
CCCN1CCN(c2nnc(-n3cccc3C(=O)Nc3ccccc3C(F)(F)F)s2)CC1	0	4%[15.4 µM]	33%	.	.	-1%
CN(C)c1ccc(N/C=C/C(=O)c2ccccc2)cc1	0	?	-16%	?	-14%	10µM*
O=C(NCc1ccccc1)c1ccc(/C=N/O)nc1	18	9%	4%	2%	7%	7%
N=C(c1cccc([N+](=O)[O-])c1)N1CCCCCC1	12	-1%	5%	0%	15%	3%
O=C(CCNc1ccc(Cc2ccncc2)cc1)c1cccc([N+](=O)[O-])c1	23	-2%	-2%	2%	35µM*	-27%
O=S(=O)(c1ccccc1)c1nc(-c2ccccc2F)oc1N1CCOCC1	-10	2%	-12%	.	.	15%
C[C@@H]1CN(S(=O)(=O)C(C)(C)C)[C@H](CCO)/C1=C\CCO	16	.	.	.	.	.
CC(C)Oc1ccc(Nc2cc3c(cn2)cc(-c2cnn(C)c2)n3C)cc1	9	.	.	.	.	.
CCc1nnc(NC(=O)CN2CCN(c3ccccc3OC)CC2)s1	-4	34%	6%	-27%	-2%	.
O=C(Nc1nnc(N2CCCCCC2)s1)Nc1cc(F)ccc1F	28	-1%	-14%	.	.	34%
Cc1cc(C(=O)O)ccc1-c1ccc(/C=C2\NC(=O)N(Cc3ccccc3Cl)C2=O)o1	.	-27%	50µM*	?	4%	-7%
Cc1ccc(NC(=O)c2ccccc2F)cc1S(=O)(=O)N1CCCCCC1	?	4%	4%	-10%	-2%	?
CCOc1ccccc1NC(=O)c1c(NCc2ccc(C)o2)sc2c1CCCCC2	8	?	8.9µM*	.	.	0%
SMILES	HCMV inh	Tb PYK inh	Sm TGR inh	FBPA Giardia inh	RE007 growth inh	FMDV antiviral
O=C(Cc1csc2ccccc12)NCc1cccc(Br)c1	11	-4%	1%	.	.	8%
C=C1CCN(C(Cc2ccccc2)C(=O)NC2CCN(Cc3ccccc3)CC2)S(=O)(=O)c2ccccc21 (configuration not stated)	.	.	.	4%	.	.
CN(c1ccc(C(=O)N2CCCCCC2)cc1)S(=O)(=O)c1ccc(Cl)cc1	-74*	3%	12%	.	3%	?
CNC[C@H](CC1CCCCC1)NC[C@H](CO)NCCc1cccc(C(F)(F)F)c1	-100*	6%	1%	22%	-1%	-16%
CCCSc1nc2sc3c(c2c(=O)n1-c1ccc(C)c(Cl)c1)CCN(C(C)=O)C3	1	0%	-1%	.	.	0%
COC(=O)c1ccsc1NC(=O)CCS(=O)(=O)c1ccccc1	11	-8%	10µM*	.	-2%	8%
O=C(Cn1ncc2c3ccccc3n(Cc3ccccc3)c2c1=O)NCCc1ccc(Cl)cc1	-69*	2%	-1%	.	.	-25%
S=C(NCCc1ccccc1)Nc1cccc2cnccc12	-95*	-7%	-20%	?	6%	-12%
CC(=O)Nc1ccc(C(=O)NCCc2ccccc2)cc1	100	-5%	5µM*	5%	-4%	26%
O=C(NCc1ccccc1Cl)c1ccc(S(=O)(=O)Nc2cccc(C(F)(F)F)c2)cc1	-66*	-8%	4%	0%	-1%	3%
COc1ccccc1NC(=S)NCCc1c[nH]c2ccccc12	5	-21%	9%	.	-1%	-9%
Cn1nnnc1Sc1ncnc2scc(-c3cccc(S(C)(=O)=O)c3)c12	-5	-4%	?	.	.	-24%
O=C(Nc1nnc(C2CC2)o1)c1ccc(S(=O)(=O)N2CCCCC2)cc1	-61*	-4%	5%	.	18%	3%
Cc1ccc(C(=O)Nc2ccc3ccccc3n2)cc1	-102*	8%	0%	-2%	-21%	-2%
